Results on 50 compounds are retold here after PubChem BioAssay AID588342 (National Center for Advancing Translational Sciences (NCATS), 2011).

The whole screen tested about 360,000 compounds, of which about 25,000 (6.9%) were called active. About 9% were inconclusive and are not listed. Many of the other results were omitted from the sample, so actives are more common in it than they were. Unmarked numbers belong to inactive results. Calls follow the shape of the dose curve; as a rule, active = well fitted inhibition curve with a large enough effect; inconclusive = small, poorly fitted or top-dose-only effect; inactive = flat fitted curve, though single readings scatter.

For this assay, the target named is Luciferin 4-monooxygenase (Photinus pyralis) (UniProt P08659). The assay is described as follows: qHTS profiling assay for firefly luciferase inhibitor/activator using purifed enzyme and Km concentrations of substrates (counterscreen for miR-21 project). Also: nearly all actives have a fitted effect of over 55% in size.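 As to activity change, negative = inhibition: plate controls were vehicle for no effect and reference inhibitor for full effect.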 Particulars: purified FLuc, luminescence inhibition; series mostly up to 57.5 µM; activity change, negative = inhibition: at the top concentration. From the text: MLPCN Grant: 1 R21 NS059478-01 (miR-21 grant) Assay Provider: NCGC NCGC Assay Overview: Firefly (Photinus pyralis) luciferase is one of the most commonly used transcriptional reporters for a number of reasons. It is considered one of the more dynamically responsive reporters -that is, responsive to changes in reporter transcription - as it requires no post-translational modifications and is enzymatically active directly after protein synthesis (Wood, 1998). Additionally, the half-life of the luciferase protein is short relative to other reporter-gene products (Wood, 1995). Whereas reporters with long half-lives potentially allow for increased signal due to accumulation of reporter-gene product, once accumulated in the cell, dynamic changes in reporter-gene expression may be difficult to detect(Fan and Wood, 2007; Almond et al., 2004). It has been shown that wild-type P. pyralis luciferase has a half-life of approximately […] hours in mammalian cells (Thompson et al., 1991). Firefly luciferase reporter-gene assays are also generally considered one of the most sensitive assay types (Wood, 1995; Wood, 1998). Although light produced in a bioluminescence reaction is of lower intensity than that produced during fluorescence emission, this is offset by little to no background light inherent to luminescent assays. Thus the luciferase reporter can be expressed at much lower levels than fluorescent proteins while still providing robust signal. # However, it was initially observed, in 1991, by Thompson et al., that compounds that resemble the substrates of firefly luciferase (FLuc) can act as competitive inhibitors of the enzyme, and that these compounds, upon interaction with luciferase in the cell, can actually stabilize the protein and increase its half-life. Accumulated intracellular FLuc protein can be measured as an increase in luminescence signal, upon addition of detection reagents (which contain high concentrations of FLuc substrates) commonly used in high-throughput screening. In cell-based reporter gene assays that use FLuc as the reporter gene to quantitate the potential influence of a given compound against the target biology, this apparent increase in luminescence can mistakenly be interpreted as identification of a compound that is active against the target of interest. This is the case for the miR-21 FLuc reporter gene assay used to identify inhibitors of the miR-21 pathway (PubChem AID 2289) - compounds of interest will inhibit miR-21 biogenesis/expression or activity, and are identified by causing an increase in luminescence, due to increased FLuc translation. However, FLuc inhibitory compounds that stabilize the FLuc protein will give an identical read-out, making it difficult to distinguish compounds that are active against the target from those active against FLuc. Previous profiling work to determine the prevalence of compounds that affect FLuc enzymatic activity (PubChem AID 411) identified that ~3% of the MLSMR library (then at ~72K) inhibited FLuc. […] Since the MLSMR had grown to ~350K compounds, and since it was expected that a significant percentage of compounds found active in the miR-21 FLuc assay would be FLuc inhibitors, the library was screened for activity against FLuc using a biochemical assay of purified FLuc and KM concentrations of FLuc substrates (D-luciferin and ATP).
Sequence of Luciferin 4-monooxygenase (Photinus pyralis) (P08659 whole entry, looked up): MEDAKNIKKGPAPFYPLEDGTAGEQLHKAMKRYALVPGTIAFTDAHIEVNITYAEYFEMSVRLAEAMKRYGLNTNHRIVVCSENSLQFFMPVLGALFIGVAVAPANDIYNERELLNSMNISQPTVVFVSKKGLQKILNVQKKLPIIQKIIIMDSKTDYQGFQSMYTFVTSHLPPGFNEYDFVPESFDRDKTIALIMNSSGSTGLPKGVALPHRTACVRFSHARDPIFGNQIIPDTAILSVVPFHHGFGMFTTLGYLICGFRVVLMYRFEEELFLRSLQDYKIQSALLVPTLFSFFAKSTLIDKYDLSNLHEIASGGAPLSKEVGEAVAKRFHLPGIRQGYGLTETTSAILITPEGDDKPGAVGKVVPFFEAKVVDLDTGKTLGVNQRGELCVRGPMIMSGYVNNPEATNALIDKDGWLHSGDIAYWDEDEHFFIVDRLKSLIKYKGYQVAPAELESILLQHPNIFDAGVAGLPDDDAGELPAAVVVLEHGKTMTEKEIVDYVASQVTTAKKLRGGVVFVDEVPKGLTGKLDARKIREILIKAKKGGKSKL
NCGC Assay Protocol Summary: Reagents: 50mM Tris acetate, pH 7.5; 10mM Mg acetate; 10uM D-luciferin (Sigma #L9504); 10uM ATP; 0.01% Tween-20; 0.05% BSA; 10nM P. pyralis luciferase (Sigma #L9506) Control compounds used were two known firefly luciferase inhibitors (compounds (2) and (5) in Auld et al., 2010), and DMSO. […]
Consider `Cc1cccc(-c2nc(SCC(=O)Nc3cc(C)on3)c3c(=O)n(C)c(=O)n(C)c3n2)c1`, for which the “activity change, negative = inhibition” value was -3.67%.
Still for that read-out and setting: the result for `O=C1C=C(c2cc(C(F)(F)F)cc(C(F)(F)F)c2)C[C@@H](c2ccc3c(c2)OCO3)C1` reads 2.27%; that for `CCCCN1CC(c2nc3ccccc3n2CCCCOc2ccc(C)cc2C)CC1=O` (stereo not given), -1.5%; that for `Cc1cnc(CN(C)C(=O)C2CCC(=O)N(CCc3cccc(F)c3)C2)[nH]1` (stereo not given), 0.959%.
On the same count and under the same terms, the result for `c1ccc2c(c1)C(=NC1CCCCC1)NC2=NC1CCCCC1` reads 1.79%; that for `CN(CC(=O)Nc1cccc(F)c1)C(=O)CC1CCCC1`, 3.45%.
Still for that read-out and setting: the result for `COc1ccc(S(=O)(=O)NCCCCOc2ccc(Cl)cc2)cc1` reads -0.503%.
In the case of `CCOc1ccc(C2CC(=O)c3c([nH]c(C(=O)OCc4ccccc4)c3C)C2)cc1` (stereo not given), the “activity change, negative = inhibition” value is -3.69%.
With `O=C(COc1ccccc1O)NC1CCCC1`, the “activity change, negative = inhibition” value was -1.18%.
On to `CCOc1ccc(NC(=O)c2ncoc2-c2ccco2)cc1`, for which the Potency is 7.57 µM (active).
Regarding `Cc1cc(C)c2nc3nc(C)cc(C)c3c(N)c2c1`, the Potency was 15.1 µM (active).
Consider `CCOc1cccc(C(=O)Nc2nnc(-c3cccs3)s2)c1`, for which the Potency is 1.51 µM (active).
Same read-out and setting: the result for `Cc1nn(-c2ccccc2)c(Cl)c1/C=N/NC(=O)c1nn(C)cc1[N+](=O)[O-]` reads 10.7 µM (active).
For the compound `CCN(CC)CCNC(=O)c1cc2c(=O)oc3ccc(C)cc3c2s1`, the “activity change, negative = inhibition” value was 3.49%.
The same measure, in the same setting: the result for `COc1ccccc1C(=O)NNC(=O)c1ccc(NC(=O)c2ccccc2)cc1` reads -14%; that for `C(=N/Nc1cc(N2CCOCC2)nc(N2CCOCC2)n1)/c1ccccc1`, -3.51%.
On the same count and under the same terms, then `Cc1nn(C)cc1S(=O)(=O)N1CCN(c2ccc(F)cc2)CC1`, with 1.56%.
For `CCC(=O)Nc1ccc(-c2ccc(N3CCCCC3)nn2)cc1`, the Potency was 12 µM (active).
For `COc1ccc(CNC(=O)COc2ccccc2C(=O)c2cnn(-c3ccccc3)c2)cc1OC`, the Potency was 5.36 µM (active).
For the compound `COc1cccc(-c2n[nH]c3c2C(c2cccc(O)c2)N(C)C3=O)c1` (stereo not given), the “activity change, negative = inhibition” value was -14.7%.
Still for that read-out and setting: the result for `CCOc1ccc(NC(=O)Nc2cc(C)on2)cc1` reads -5.5% [at 2.3 µM]; that for `O=C(CN1CCN(c2ccccc2O)CC1)NC(=O)NCc1ccccc1`, 12.3%; that for `CC(C)(C)Nc1c(-c2cccs2)nc2ccccn12`, -13.8%.
As for `COc1ccc(-c2cc(C(F)(F)F)nc(NCc3cccnc3)n2)cc1`, the “activity change, negative = inhibition” value is 2.9%.
Still for that read-out and setting: the result for `CN1/C(=C\C=C2\N=C(c3ccc(F)cc3)OC2=O)C(C)(C)c2ccccc21` reads -15.8%; that for `COC(=O)/C=C/C(=O)NCc1ccco1`, -0.0929%; that for `CCc1cc2c(cc3c(=O)n(CC(=O)N4CCN(c5cc(Cl)ccc5C)CC4)nc(CC)n32)s1`, -10.4%.
Turning to `O=C(O)c1ccc(/C=N/NC(=O)c2ccc(Br)cc2)cc1`, the Potency was 15.1 µM (active).
Turning to `COc1cc(/C=N\Nc2ccc([N+](=O)[O-])cn2)ccc1OCC(=O)O`, the “activity change, negative = inhibition” value was -16.9%.
With `Cc1ccccc1C(=O)N1CCN(c2ccc(NC(=O)c3cccs3)cc2)CC1`, the “activity change, negative = inhibition” value was -1.16%.
For `COc1ccc(C)cc1NC(=O)Nc1ccccc1SC`, the “activity change, negative = inhibition” value is -11.6%.
The same measure, in the same setting: the result for `CCn1c(=O)c(=O)n(CC)c2cc(N3CCCCC3)c(NC(=O)c3cccc(F)c3)cc21` reads 4.07%; that for `CCCc1nc(NCc2ccc3c(c2)OCO3)c2nnn(Cc3ccccc3Cl)c2n1`, -0.879%.
As to `CCn1c(CNC(=O)C23CC4CC(CC(C4)C2)C3)nnc1SCC(=O)Nc1ccc(OC)cc1`, the “activity change, negative = inhibition” value is 2.85%.
Take `CC(=O)c1ccc(NC(=O)CSc2nnc(NC(=O)Nc3ccccc3)s2)cc1`: the Potency is 0.478 µM (active).
Consider `Cc1cc(NS(=O)(=O)c2ccc(NC(=O)c3ccccc3C)cc2)nc(C)n1`, for which the “activity change, negative = inhibition” value is -3.53%.
The same measure, in the same setting: the result for `CCOCCn1ccc2c(OCC(=O)NCc3ccc(C)cc3)cccc2c1=O` reads -7.32%; that for `Cc1ccccc1N1CC(c2nc3ccccc3[nH]2)CC1=O` (stereo not given), -0.236%; that for `COc1ccc(Cn2ccnc2SCC(=O)NCc2ccco2)cc1`, 0.425%.
Consider `CCOc1ccccc1/C=N/Nc1nc2ccccc2o1`, for which the “activity change, negative = inhibition” value was -1.3%.
Still for that read-out and setting: then `O=C(O)CCC(=O)Nc1ccc(N2CCOCC2)cc1`, with -7.99%.
Turning to `COc1cccc(NC(=O)N2CCN(C(=O)c3nsc4ccccc34)CC2)c1`, the “activity change, negative = inhibition” value was 5.08%.
The same measure, in the same setting: the result for `O=C(CCc1ccccc1)Nc1nn[nH]n1` reads 0.606%; that for `COc1cccc(C(c2c(O)cc(C)n(Cc3ccco3)c2=O)N2CCN(c3ccccc3)CC2)c1` (stereo not given), -13.6%; that for `O=C(Nc1ccc(-c2nc3cc(NC(=O)c4ccccc4Cl)ccc3o2)cc1)c1ccccc1Cl`, -2%.
For `COC(=O)c1cc(NC(=O)C2C3C=CC(C3)C2C(=O)O)cc(C(=O)OC)c1` (stereo not given), the “activity change, negative = inhibition” value was 2.36%.
Still for that read-out and setting: then `COc1cccc(CNC(=O)Cn2ncn3c(cc4ccccc43)c2=O)c1`, with 3.75%; and `CCCn1c(=O)c(C(=O)Nc2cc(C)ccn2)c(O)c2ccccc21`, with 1.71%.
As for `CC(=O)NS(=O)(=O)c1ccc(NC(=O)C2C3C=CC(C3)C2C(=O)O)cc1` (stereo not given), the “activity change, negative = inhibition” value is -1.33%.
`COc1ccc(-n2c(=O)c3c(c4cc(OC)ccc4n3C)n(Cc3cccc(C)c3)c2=O)cc1`: the “activity change, negative = inhibition” value is -0.917%.
